Screening results (PubChem)
Compounds with a hit are over-represented: about 1.5% of the library has one in this group of screens.
FEN1 inhibitor = inhibitors of human flap endonuclease 1. 390,000 compounds, 0.35% hits. Recombinant FEN1 flap cleavage, fluorescence, 15 min. P39748. Potency, µM (doses to about 114 µM), without a hit: at the top dose activity change, negative = inhibition, hits mostly inhibitors; further: potency means the concentration at half of the fitted maximal effect; nearly all actives have a fitted effect of over 65% in size
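Reaction started by adding substrate (50 nM final) to 10 nM enzyme after 15 min room-temperature compound preincubation. Reads at 0 and 15 min, with data normalized and fitted to a four-parameter Hill equation.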
APE1 inh = inhibitors of human APE1 endonuclease; P27695; recombinant APE1, TAMRA/BHQ-2 abasic DNA cleavage fluorescence; Potency, µM (doses to about 65.8 µM), for inactives: at the highest dose activity change, negative = inhibition, hits mostly inhibitors; 350,000 compounds, 0.35% hits; AID 2517;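 further: potency means the concentration at half of the fitted maximal effect; plate controls were vehicle for no effect and reference inhibitor for full effect; nearly all actives have a fitted effect of over 55% in size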
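Readout is kinetic fluorescence (ex 525, em 598 nm) from cleavage of 50 nM TAMRA/BHQ-2 THF abasic duplex by 0.75 nM APE1, compound added 15 min beforehand at RT.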
RECQ1 inh = RECQ1 (human) helicase inhibition; RECQ1 DNA unwinding, red fluorescence kinetic read; Potency, µM (titrated, usually from 57.3 µM), inactives show at the top dose activity, negative = inhibition, most hits filed as inhibitors; 240,000 compounds, 0.54% hits; AID 2549;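 further: potency means the concentration at half of the fitted maximal effect; plate controls were vehicle for no effect and no enzyme for full effect; nearly all actives have a fitted effect of over 30% in size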
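RECQ1T1 50 nM; forked duplex (20 bp + 30-nt ss tails) 200 nM, ATP 2 mM final; pH 8.0, 2 mM MgCl2, 2.5 ug/ml poly(dI-dC); 15 min compound preincubation; discontinuous kinetic read over 2 h at RT.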
WRN inhibitor = inhibitors of human WRN helicase; Potency, µM (series often up to 114 µM), for the others: at the highest dose activity change, negative = inhibition, most hits filed as inhibitors; 360,000 compounds, 0.46% hits; WRN helicase unwinding, fluorescent forked duplex, kinetic; further: potency means the concentration at half of the fitted maximal effect; nearly all actives have a fitted effect of over 55% in size
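Primary qHTS, 1536-well format. 20 nM WRN + compound, 15 min RT; start with 100 nM forked fluorophore/quencher duplex, 2 mM ATP (final); kinetic read ex 525/em 598 nm.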
BLM helicase inh = Bloom syndrome helicase (human) inhibition | recombinant BLM DNA unwinding, fluorescence dequenching | Potency, µM (doses to about 56.1 µM), inactives show at the top dose activity change, negative = inhibition, most hits filed as inhibitors | 350,000 compounds, 0.2% hits;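 further: potency means the concentration at half of the fitted maximal effect; plate controls were vehicle for no effect and no enzyme for full effect; nearly all actives have a fitted effect of over 35% in size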
PI5P4Ka inh = PI5P4K alpha (human) kinase inhibition; PI5P4Kalpha enzyme, ADP-Glo luminescence, 60 min; stronger effect = lower value; max response, %; 330,000 compounds, 1.2% hits; AID 652105; active means max response of -50% or lower; inconclusive means between -30% and -50%; inactive means -30% or higher; further: value at the top dose of about 77 µM
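PI5P4Kalpha ADP-Glo assay; 5 microM ATP final; 60 min RT reaction; HEPES pH 7.4/EGTA/CHAPS, 5% DMSO; controls lacking substrate or enzyme; luminescent end-point.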
An asterisk follows results filed as active; i = inactive; u = inconclusive; x = no result given; [ ] = dose if it differs, or a comment. Unless noted, the call rests on the fitted dose curve; in most records, active means well fitted curve in the direction sought with a large enough effect; inconclusive means small, poorly fitted or top-dose-only effect, or another doubt; inactive means no such curve, though single readings can be large; an effect the other way counts as inactive or inconclusive. Unless noted, on the % scale 0 is the no-effect control and ±100 the full control effect.

SMILES | FEN1 inhibitor | APE1 inh | RECQ1 inh | WRN inhibitor | BLM helicase inh | PI5P4Ka inh
COc1ccc(NS(=O)(=O)c2cccc(C(=O)NN=Cc3cc(Br)c(O)c(Br)c3)c2)cc1 | u | -15% | x | u | x | -50*
CCOC(=O)c1cc(-c2ccccc2)n(-c2cccc(C(=O)Nc3ccc(F)c(F)c3)c2)c1C | -23% | x | x | x | -8% | x
O=C(O)CC12CC3CC(C1)CC(n1ncc(NCc4ccc5c(c4)OCO5)c(Cl)c1=O)(C3)C2 | x | -9% | 40µM* | x | -3% | x
CN(C)C(=O)c1ccc(N=Nc2c(O)c3ccccc3[nH]c2=O)cc1 | -24% | x | x | 1% | x | -76*
COC(=O)C1=C(C)N(CCCC(=O)O)C(=O)NC1c1cccc(OC)c1 (configuration not stated) | 0% | x | x | 2% | x | -52*
Cc1ccc(NC(=O)N2CCN3CCCCC3C2)cc1F (configuration not stated) | 10% | x | x | x | -3% | x
Cn1c2ccccc2c(=O)c2ccc(C#CC3(N)CCCCC3)cc21 | 22µM* | 5% | x | 40% | 5% | 0
CN(C)c1ccc(/C=C2\C(=O)/C(=C\c3ccc(N(C)C)cc3)c3ccccc32)cc1 | 4% | x | x | x | x | x
CN(CC(=O)Nc1ccccc1Cl)C(=O)c1cccc(-n2cccc2)c1 | -2% | 40% | x | -1% | x | -21
CCOc1ccccc1N(CC)C(=O)c1cc2c(=O)n(CC)c3ccccc3c2s1 | -7% | x | x | x | -10% | x
O=C(Nc1ccc2[nH]c(=S)sc2c1)c1ccccc1 | -5% | 2% | i | u | -11% | -68*
CC(=O)Nc1ccc2sn(-c3ccccc3)c(=O)c2c1 | x | x | x | 2% | x | -82*
COc1ccc(NC(=O)c2cc(-c3ccc(C)o3)nc3ccccc23)cc1OC | -8% | -12% | -5% | -26%[57.1 µM] | -17% | -53*
O=C1/C(=C\c2ccc(O)cc2)SC(=S)N1c1cccnc1 | u | 4% | -9% | -10%[11.6 µM] | u | -6
CC(CC1C(C#N)=C(N)SC(N)=C1C#N)c1ccccc1 (configuration not stated) | -6% | 1% | -9% | -20% | -3% | -67*
CN(Cc1ccccc1)/[N+]([O-])=N/Oc1ccc([N+](=O)[O-])cc1[N+](=O)[O-] | 1% | x | x | x | x | x
Cc1oc2ccc(OCc3ccc(F)cc3Cl)cc2c1C(=O)O | 11% | 3% | -15% | -6% | -4% | 1
CC[N+](CC)(CC)c1ccc(/C=C/c2ccc3ccccc3n2)cc1 | 40µM* | x | x | x | x | x
Nc1nnc(CC(=O)N/N=C/c2ccc(-c3ccccc3Cl)o2)s1 | -9% | 0% | -7% | -17% | -7% | -53*
Nc1nc(N)c2cc(Sc3ccc(Cl)cc3)ccc2n1 | x | x | x | 4% | x | -15
COc1ccc(-n2c(C)c3c(OC)cccc(=O)c3c2C)cc1 | -8% | -2% | i | -11% | -3% | -24
O=C(N/N=C/c1cc(Br)c(O)c(Br)c1O)c1cccnc1 | -19% | -20% | x | -17% | -10% | -59*
Cc1cccc(OCC(=O)N/N=C/C=C/c2ccco2)c1 | -7% | -2% | -5% | -26%[57.1 µM] | u | -76*
CCCCCCC[n+]1ccc(C)c2ccccc21 | 3% | x | x | x | x | x
Cc1c(N2C(=O)CS/C2=N\N=C\c2ccc(Cl)cc2)c(=O)n(-c2ccccc2)n1C | 5% | 2% | i | 7% | 1% | x
SMILES | FEN1 inhibitor | APE1 inh | RECQ1 inh | WRN inhibitor | BLM helicase inh | PI5P4Ka inh
CCOc1ccc(-c2csc(/C(C#N)=C\c3ccc(O)c([N+](=O)[O-])c3)n2)cc1 | 79µM* | 3% | -10% | u | u | u
COc1ccc(NC(=S)NNc2ccc(S(=O)(=O)Nc3ccccc3C(=O)O)cc2[N+](=O)[O-])cc1 | u | 9% | 12% | -10%[11.6 µM] | 3% | -71*
CCNC(=S)N/N=C1\C(=O)c2cccc3cccc1c23 | -1% | 10% | i | -5% | -10% | -1
CN(C)/[N+]([O-])=N/Oc1ccc([N+](=O)[O-])cc1[N+](=O)[O-] | -3% | x | x | x | x | x
CCOc1ccc(NC(=O)CC2C(=O)N(c3cccc(C)c3)C(=O)N2Cc2cccnc2)cc1 (configuration not stated) | 14% | x | x | x | 0% | x
COc1ccc(CCNC(=O)c2cc(=O)c3cc(C)c(C)cc3o2)cc1OC | 14% | x | x | x | 5% | x
Cc1ccc2c(CC(=O)Nc3ccc(S(=O)(=O)N4CCCCC4C)cc3)coc2c1C (configuration not stated) | -12% | x | x | x | -12% | x
CCc1nn2c(=O)cc(COc3ccc(/C=C4\C(=N)N5N=C(C)SC5=NC4=O)cc3)nc2s1 | u | u | u | u | 13µM* | -72*
O=C(CC(=O)N/N=C/c1cccs1)NCc1ccccc1 | -7% | 2% | -2% | 2% | 2% | 9
Cc1[nH]n2cnnc2c(=O)c1Br | 16% | 16% | i | -3% | -6% | -51*
COc1ccc2[nH]c3c4c(ccc3c2c1)C(=O)C=CC4=O | -7% | -6% | -1% | -14% | -22% | -65*
O=[N+]([O-])c1cc([N+](=O)[O-])c2oc(-c3ccccc3)c(Br)c2c1O | 45µM* | 12% | x | u | u | -102*
O=c1c2ccccc2sc2ccc(NCCCN3CCOCC3)cc12 | 45µM* | x | x | -17% | x | 0
O=C(/C=C/c1ccco1)c1cccc([N+](=O)[O-])c1 | -8% | x | x | u | x | -73*
Brc1ccc2c(c1)OCCOCCOc1cc(Br)ccc1OCCOCCOCCO2 | -3% | 0% | -10% | -9% | 16µM* | 7
C=CC(=O)Oc1ccc(N2Cc3ccccc3C2=O)cc1 | -10% | x | x | 56µM* | x | -26
COc1cc(O)c2c(=O)c(O)c(-c3ccc(O)c(O)c3)oc2c1 | x | u | u | x | -17% | x
O=C(N/N=C/c1cc(Cl)cc([N+](=O)[O-])c1O)c1cc(-c2ccccn2)nc2ccccc12 | 10% | 1% | -10% | -17% | -12% | -62*
NC(=S)N=Nc1ccc(NN=C(N)N)cc1 | 50µM* | -11% | x | u | 1% | -84*
Cc1ccc(S(=O)(=O)N2CCC(n3c(C)nc4cccnc43)CC2)c(C)c1 | -5% | x | x | x | 2% | x
C=C(Br)COC(c1ccco1)[C@H](Cc1ccccc1)NC(=O)OC(C)(C)C (some centres not stated) | -25% | x | x | x | x | x
O=c1c2cc([N+](=O)[O-])ccc2sn1-c1ccccc1 | x | x | x | 4% | x | -100*
Fc1ccc2[nH]c(-c3cccs3)cc2c1 | -21% | x | x | x | -13% | x
